Test results: PubChem BioAssay (Tox21)
Values joined by “and” are separate entries in the source; they are usually repeats but may differ in a detail not shown here. Equal values may be shown once. Records with an inconclusive call do not appear. Where a call stands in place of a potency, no number is given. Active and inactive are the calls of the source. Unless noted, the call rests on the fitted dose curve; in most records, active means well fitted activation curve with a large enough effect in the repeat runs; inconclusive means weak or mixed curves; inactive means no such curve, though single readings can be large or run the other way.
Further: nearly all actives have a fitted effect of over 15% in size.

Assay: qHTS assay for small molecule agonists of the p53 signaling pathway (AID 651631; calls by dose curve; further: potency means the concentration at half of the fitted maximal effect)
Settings: HCT-116 p53RE-bla reporter, beta-lactamase FRET ratio, 16 h; series mostly up to 73.3 µM; activation: at the top concentration
Method in brief: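 Fluorescence intensity from cleaved LiveBLAzer B/G substrate (2 h, room temperature) served as the signal. Beforehand, HCT-116 reporter cells bearing p53 response elements were treated 16 h at 37 °C with DMSO-dissolved compounds.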
For `CCCCC(CC)COC(=O)CCCCC(=O)OCC(CC)CCCC` (configuration not stated), the “activation” value was 2.91% (inactive). In the case of `COCCCOc1ccnc(CS(=O)c2nc3ccccc3[nH]2)c1C` (configuration not stated), the Potency is reported as “inactive”. In the case of `NNc1nncc2ccccc12`, the Potency is reported as “inactive”. With `CCCSc1ccc2nc(NC(=O)OC)[nH]c2c1` the Potency was 320 nM (active) and 306 nM (active).

Assay: qHTS assay for small molecules that induce genotoxicity in human embryonic kidney cells expressing luciferase-tagged ATAD5 (AID 651632)
Settings: HEK293T ATAD5-luciferase induction, 16 h; series mostly up to 83.3 µM; activation: at the top concentration
Method in brief: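 Increased luciferase signal from ATAD5-tagged reporter cells indicates DNA-damage-driven ATAD5 induction. HEK293T cells are treated for 16 hr at 37C before detection with Amplite.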
In the case of `O=C(O)c1cc(C(=O)O)cc(S(=O)(=O)O)c1`, the outcome is reported as “inactive”. With `CC1CCC(C(C)C)C(O)C1` (configuration not stated) the outcome was “inactive”. In the case of `CCCCCC1=CCCC1=O`, the outcome is reported as “inactive”. In the case of `O=C(O)c1ccccc1C(c1ccc(O)cc1)c1ccc(O)cc1`, the “activation” value is reported as -0.671% (inactive). In the case of `CCCCCC/C(C=O)=C\c1ccccc1`, the outcome is reported as “inactive”. In the case of `O=C(O)CCCC[C@@H]1SC[C@@H]2NC(=O)N[C@@H]21`, the outcome is reported as “inactive”. For `C=C(C)C(=O)Nc1ccc(Cl)c(Cl)c1`, the outcome was “inactive”. With `Cc1cccnc1` the outcome was “inactive”. In the case of `CC[C@H](C)C(=O)O[C@H]1C[C@@H](C)C=C2C=C[C@H](C)[C@H](CC[C@@H]3C[C@@H](O)CC(=O)O3)[C@H]21`, the outcome is reported as “inactive”. In the case of `O=[N+]([O-])c1ccc(/C=C/c2ccc([N+](=O)[O-])cc2S(=O)(=O)O)c(S(=O)(=O)O)c1`, the outcome is reported as “inactive”. In the case of `CC(=O)Nc1ccccc1`, the outcome is reported as “inactive”. For `Cc1occc(=O)c1O`, the outcome was “inactive”. For `OCC(CO)(CBr)CBr`, the outcome was “inactive”. In the case of `CCCCCCCCCCCCOCCO`, the “activation” value is reported as 1.5% (inactive). In the case of `O=C(O)[C@H](O)[C@@H](O)[C@H](O)[C@H](O)CO`, the outcome is reported as “inactive”. With `COc1ccc(NC(C)=O)cc1N` the outcome was “inactive”. For `CCCCCOC(C)=O`, the outcome was “inactive”. With `OC[C@H]1O[C@@](CO)(O[C@H]2O[C@H](CO)[C@@H](O)[C@H](O)[C@H]2O)[C@@H](O)[C@@H]1O` the outcome was “inactive”.
